# Data published in the supplement of paper PMC10849652.
# About 8,800 targets were measured; listed, in parts, are those with a hit and a random draw of the rest. About 0.5% of all pairs of compound and target were hits.
# Compound: Cc1cn(-c2cc(NC(=O)c3ccc(C)c(Nc4nccc(-c5cccnc5)n4)c3)cc(C(F)(F)F)c2)cn1 [nilotinib]
# Test: log2 fold change, soluble protein after heating vs DMSO (PISA); higher = thermal stabilisation; K562 lysate, 10 uM; active = over 0.2 and 3.5 SD of the protein, either way, in both replicates (recomputed)
# Summary of the method: (§1)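 To prepare the extract, K562 pellets were dounce-homogenised in PBS pH 7.4 with 1 mM MgCl2, giving crude material at 1 mg/mL protein. This was treated with 10 μM compound for 30 min, then heated in aliquots for 3 min over 48°C-58°C before pooling and addition of NP-40 to 0.5% at 4°C. Centrifugation at 21,000xg for 90 min left soluble protein in the supernatant, which TMTpro 16plex LC-MS/MS quantified with equalised channel sums. Results are log-two fold changes in thermal stability compared with solvent controls, from duplicates.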
# UniProt Q01664, sequence (Q01664 whole entry, looked up): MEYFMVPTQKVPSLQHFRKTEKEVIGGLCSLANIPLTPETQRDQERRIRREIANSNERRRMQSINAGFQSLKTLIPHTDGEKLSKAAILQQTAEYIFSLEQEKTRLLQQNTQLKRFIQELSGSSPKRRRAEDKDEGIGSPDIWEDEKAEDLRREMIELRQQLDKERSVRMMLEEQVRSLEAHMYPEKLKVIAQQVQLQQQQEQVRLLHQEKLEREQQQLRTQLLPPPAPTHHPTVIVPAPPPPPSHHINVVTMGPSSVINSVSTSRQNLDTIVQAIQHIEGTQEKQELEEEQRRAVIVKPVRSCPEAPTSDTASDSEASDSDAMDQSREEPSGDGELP
# UniProt Q9NRX6, sequence (Q9NRX6 whole entry, looked up): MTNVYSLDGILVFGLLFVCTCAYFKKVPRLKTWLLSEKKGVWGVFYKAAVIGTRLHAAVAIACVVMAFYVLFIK
# UniProt Q8TDI8, sequence (Q8TDI8 whole entry, looked up): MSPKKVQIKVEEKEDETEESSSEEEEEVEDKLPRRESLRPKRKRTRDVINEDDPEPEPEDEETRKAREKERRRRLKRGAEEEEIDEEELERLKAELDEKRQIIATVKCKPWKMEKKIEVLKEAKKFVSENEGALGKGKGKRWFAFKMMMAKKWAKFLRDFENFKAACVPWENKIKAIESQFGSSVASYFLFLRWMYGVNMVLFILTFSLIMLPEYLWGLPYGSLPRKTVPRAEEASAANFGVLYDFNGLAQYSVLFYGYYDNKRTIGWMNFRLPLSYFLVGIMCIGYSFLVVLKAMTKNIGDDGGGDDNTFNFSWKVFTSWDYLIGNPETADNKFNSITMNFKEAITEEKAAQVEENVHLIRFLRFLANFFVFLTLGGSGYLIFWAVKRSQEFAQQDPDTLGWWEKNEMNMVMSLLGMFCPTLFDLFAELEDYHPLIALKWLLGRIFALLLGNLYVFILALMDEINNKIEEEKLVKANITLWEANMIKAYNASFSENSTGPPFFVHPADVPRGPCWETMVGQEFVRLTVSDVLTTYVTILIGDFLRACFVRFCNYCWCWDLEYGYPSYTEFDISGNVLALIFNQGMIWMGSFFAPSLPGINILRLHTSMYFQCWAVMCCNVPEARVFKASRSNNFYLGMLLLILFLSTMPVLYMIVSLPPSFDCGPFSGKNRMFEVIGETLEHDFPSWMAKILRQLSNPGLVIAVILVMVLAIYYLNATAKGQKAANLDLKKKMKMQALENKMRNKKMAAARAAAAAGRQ
# UniProt P62328, sequence (P62328 whole entry, looked up): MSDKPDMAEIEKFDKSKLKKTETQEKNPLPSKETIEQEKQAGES
# UniProt P55851, sequence (P55851 whole entry, looked up): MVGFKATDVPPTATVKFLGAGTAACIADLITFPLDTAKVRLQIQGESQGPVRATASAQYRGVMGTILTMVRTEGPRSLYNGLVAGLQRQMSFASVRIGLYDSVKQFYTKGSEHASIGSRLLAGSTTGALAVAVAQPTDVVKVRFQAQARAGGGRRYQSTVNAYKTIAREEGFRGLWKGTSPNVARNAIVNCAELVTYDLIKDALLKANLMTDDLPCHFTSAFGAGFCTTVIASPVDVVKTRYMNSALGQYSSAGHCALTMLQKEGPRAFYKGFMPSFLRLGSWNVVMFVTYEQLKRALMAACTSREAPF
# UniProt Q8NDZ6, sequence (Q8NDZ6 whole entry, looked up): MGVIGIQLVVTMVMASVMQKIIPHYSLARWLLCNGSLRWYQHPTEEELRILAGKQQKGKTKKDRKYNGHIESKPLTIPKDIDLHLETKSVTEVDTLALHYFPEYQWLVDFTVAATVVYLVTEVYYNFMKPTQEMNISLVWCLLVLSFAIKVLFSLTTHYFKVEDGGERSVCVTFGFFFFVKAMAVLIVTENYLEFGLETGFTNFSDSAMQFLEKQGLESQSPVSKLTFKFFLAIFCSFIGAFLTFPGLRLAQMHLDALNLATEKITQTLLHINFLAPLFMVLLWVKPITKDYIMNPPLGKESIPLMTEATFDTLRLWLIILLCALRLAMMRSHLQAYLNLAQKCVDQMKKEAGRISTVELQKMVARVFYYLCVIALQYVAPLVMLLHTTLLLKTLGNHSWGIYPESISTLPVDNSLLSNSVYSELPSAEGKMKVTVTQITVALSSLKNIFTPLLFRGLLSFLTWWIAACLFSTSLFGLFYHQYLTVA
# UniProt O43399, sequence (O43399 whole entry, looked up): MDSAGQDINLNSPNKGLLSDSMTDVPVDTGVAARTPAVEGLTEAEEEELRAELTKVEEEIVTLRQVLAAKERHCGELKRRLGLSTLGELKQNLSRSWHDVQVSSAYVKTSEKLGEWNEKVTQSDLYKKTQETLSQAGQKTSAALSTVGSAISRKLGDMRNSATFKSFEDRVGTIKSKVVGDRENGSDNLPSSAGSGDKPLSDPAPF
# UniProt P42680, sequence (P42680 whole entry, looked up): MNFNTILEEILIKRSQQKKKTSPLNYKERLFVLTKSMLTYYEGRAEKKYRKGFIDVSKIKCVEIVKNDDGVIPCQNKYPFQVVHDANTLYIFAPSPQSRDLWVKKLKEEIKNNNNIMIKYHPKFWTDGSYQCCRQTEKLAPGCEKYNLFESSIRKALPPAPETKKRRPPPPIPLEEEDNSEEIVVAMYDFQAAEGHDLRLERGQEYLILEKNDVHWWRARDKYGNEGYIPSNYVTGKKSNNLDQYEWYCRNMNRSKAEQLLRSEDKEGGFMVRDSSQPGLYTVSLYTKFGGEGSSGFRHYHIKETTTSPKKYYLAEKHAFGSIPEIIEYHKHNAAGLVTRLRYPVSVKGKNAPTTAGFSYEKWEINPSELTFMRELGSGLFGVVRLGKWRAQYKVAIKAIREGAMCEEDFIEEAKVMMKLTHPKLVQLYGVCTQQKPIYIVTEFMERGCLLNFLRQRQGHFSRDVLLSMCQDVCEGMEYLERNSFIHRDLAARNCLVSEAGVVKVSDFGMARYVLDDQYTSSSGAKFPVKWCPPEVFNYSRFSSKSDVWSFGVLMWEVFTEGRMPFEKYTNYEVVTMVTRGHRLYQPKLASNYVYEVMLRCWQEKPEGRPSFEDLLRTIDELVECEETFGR
# UniProt P10646, sequence (P10646 whole entry, looked up): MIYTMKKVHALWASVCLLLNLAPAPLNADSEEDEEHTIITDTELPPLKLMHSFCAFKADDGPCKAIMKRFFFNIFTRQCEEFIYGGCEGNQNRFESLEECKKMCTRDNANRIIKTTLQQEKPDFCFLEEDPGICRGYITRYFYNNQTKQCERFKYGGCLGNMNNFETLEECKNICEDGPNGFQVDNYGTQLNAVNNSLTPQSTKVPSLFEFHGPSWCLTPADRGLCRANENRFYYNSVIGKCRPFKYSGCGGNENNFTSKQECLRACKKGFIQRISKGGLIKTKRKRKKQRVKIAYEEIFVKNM
# UniProt Q14157, sequence (Q14157 whole entry, looked up): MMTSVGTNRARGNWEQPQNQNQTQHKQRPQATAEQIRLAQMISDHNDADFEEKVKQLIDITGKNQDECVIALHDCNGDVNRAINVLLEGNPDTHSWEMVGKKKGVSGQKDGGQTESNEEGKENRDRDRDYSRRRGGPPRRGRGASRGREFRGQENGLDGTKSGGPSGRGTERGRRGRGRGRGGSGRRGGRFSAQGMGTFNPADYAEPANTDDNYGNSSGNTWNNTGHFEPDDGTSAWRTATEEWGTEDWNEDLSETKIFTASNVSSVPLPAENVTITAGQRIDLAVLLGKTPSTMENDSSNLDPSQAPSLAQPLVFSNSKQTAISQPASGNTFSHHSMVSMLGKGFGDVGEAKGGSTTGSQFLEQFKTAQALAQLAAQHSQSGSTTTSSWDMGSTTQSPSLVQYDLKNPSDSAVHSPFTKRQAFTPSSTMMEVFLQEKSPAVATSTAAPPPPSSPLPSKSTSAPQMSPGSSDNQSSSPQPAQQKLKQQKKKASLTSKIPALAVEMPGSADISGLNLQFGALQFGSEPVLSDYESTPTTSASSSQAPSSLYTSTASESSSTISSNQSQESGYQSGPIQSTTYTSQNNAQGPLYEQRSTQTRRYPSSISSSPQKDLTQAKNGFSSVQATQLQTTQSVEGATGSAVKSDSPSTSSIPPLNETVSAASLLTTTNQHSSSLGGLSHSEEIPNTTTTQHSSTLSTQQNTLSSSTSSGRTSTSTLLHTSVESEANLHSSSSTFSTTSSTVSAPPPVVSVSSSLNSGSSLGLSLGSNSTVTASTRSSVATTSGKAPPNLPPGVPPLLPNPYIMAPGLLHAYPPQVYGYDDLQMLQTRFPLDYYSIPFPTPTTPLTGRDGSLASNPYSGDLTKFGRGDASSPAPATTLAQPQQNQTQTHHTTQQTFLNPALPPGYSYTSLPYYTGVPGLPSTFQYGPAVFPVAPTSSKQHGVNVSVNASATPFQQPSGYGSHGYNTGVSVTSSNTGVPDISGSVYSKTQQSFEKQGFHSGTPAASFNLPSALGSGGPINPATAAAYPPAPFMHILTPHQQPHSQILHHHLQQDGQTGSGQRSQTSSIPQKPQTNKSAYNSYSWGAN
# UniProt Q96BZ9, sequence (Q96BZ9 whole entry, looked up): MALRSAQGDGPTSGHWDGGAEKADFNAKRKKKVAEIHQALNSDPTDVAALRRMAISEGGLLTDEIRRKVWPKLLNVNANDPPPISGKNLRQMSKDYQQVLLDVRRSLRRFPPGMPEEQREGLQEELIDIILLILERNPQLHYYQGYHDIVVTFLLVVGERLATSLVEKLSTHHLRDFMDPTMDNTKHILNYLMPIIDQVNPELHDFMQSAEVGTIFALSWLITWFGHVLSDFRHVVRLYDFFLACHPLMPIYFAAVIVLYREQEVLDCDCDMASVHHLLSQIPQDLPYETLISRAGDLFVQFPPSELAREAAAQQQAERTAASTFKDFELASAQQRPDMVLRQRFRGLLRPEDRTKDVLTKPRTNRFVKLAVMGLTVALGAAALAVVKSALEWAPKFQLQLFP
# UniProt P06753, sequence (P06753 whole entry, looked up): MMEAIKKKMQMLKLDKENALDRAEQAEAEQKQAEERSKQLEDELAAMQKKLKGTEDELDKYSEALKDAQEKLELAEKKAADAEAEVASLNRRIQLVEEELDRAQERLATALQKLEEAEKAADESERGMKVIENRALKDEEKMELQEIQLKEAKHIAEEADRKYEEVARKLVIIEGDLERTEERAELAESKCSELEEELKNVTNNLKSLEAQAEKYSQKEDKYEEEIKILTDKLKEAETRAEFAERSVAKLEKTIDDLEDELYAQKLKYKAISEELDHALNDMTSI
row,Target,log2 fold change
1,TEC (UniProt P42680),-0.047 (inactive)
2,UCP2 (UniProt P55851),0.144 (inactive)
3,TMSB4X (UniProt P62328),-0.105 (inactive)
4,TFAP4 (UniProt Q01664),0.18 (inactive)
5,TFPI (UniProt P10646),-0.076 (inactive)
6,TMC1 (UniProt Q8TDI8),-0.073 (inactive)
7,TMEM167B (UniProt Q9NRX6),0.006 (inactive)
8,TUBB6 (UniProt K7ES63),-0.051 (inactive)
9,TPD52L2 isoform 3 (UniProt O43399),0.055 (inactive)
10,UBAP2L isoform 1 (UniProt Q14157),-0.03 (inactive)
11,TMEM161B (UniProt Q8NDZ6),0.419 (active)
12,UBAP2 (UniProt Q5JV08),-0.211 (inactive)
13,TUBB4A (UniProt M0QYM7),-0.029 (inactive)

# Compound: Cc1nc(Nc2n[nH]c3c2CN(C(=O)N[C@H](CN(C)C)c2ccccc2)C3(C)C)c2sccc2n1
# Test: as above
# Summary of the method: as §1
row,Target,log2 fold change
1,TEC (UniProt P42680),0.099 (inactive)
2,UCP2 (UniProt P55851),-0.186 (inactive)
3,TMSB4X (UniProt P62328),-0.107 (inactive)
4,TFAP4 (UniProt Q01664),0.155 (inactive)
5,TFPI (UniProt P10646),0.04 (inactive)
6,TMC1 (UniProt Q8TDI8),-0.049 (inactive)
7,TMEM167B (UniProt Q9NRX6),0.031 (inactive)
8,TUBB6 (UniProt K7ES63),0.112 (inactive)
9,TPD52L2 isoform 3 (UniProt O43399),0.035 (inactive)
10,UBAP2L isoform 1 (UniProt Q14157),-0.081 (inactive)
11,TMEM161B (UniProt Q8NDZ6),-0.014 (inactive)
12,UBAP2 (UniProt Q5JV08),0.172 (inactive)
13,TUBB4A (UniProt M0QYM7),-0.009 (inactive)

# Compound: Cc1nc(Nc2ncc(C(=O)Nc3c(C)cccc3Cl)s2)cc(N2CCN(CCO)CC2)n1 [dasatinib]
# Test: as above
# Summary of the method: as §1
row,Target,log2 fold change
1,TNIK (UniProt C9J338),-0.055 (inactive)
2,TRPM4 (UniProt Q8TD43),-0.02 (inactive)
3,TMEM154 (UniProt Q6P9G4),0.058 (inactive)
4,TCF20 (UniProt Q9UGU0),0.001 (inactive)
5,UBXN10 (UniProt Q96LJ8),-0.007 (inactive)
6,THAP9 (UniProt Q9H5L6),0.025 (inactive)
7,TLE3 (UniProt H0YL70),0.077 (inactive)
8,TBC1D20 isoform 3 (UniProt Q96BZ9),0.027 (inactive)
9,UCHL5 (UniProt Q5LJA9),-0.214 (inactive)
10,TNIK isoform 5 (UniProt Q9UKE5),0.187 (inactive)
11,TFPT (UniProt P0C1Z6),0.009 (inactive)
12,UBR4 isoform 4 (UniProt Q5T4S7),-0.083 (inactive)
13,TMPO isoform 2 (UniProt P42167),-0.042 (inactive)
14,TPM3 isoform 3 (UniProt P06753),0.05 (inactive)
15,UBN1 (UniProt Q9NPG3),0.208 (inactive)
